FLuc counter – firefly luciferase modulation, counter-screen for miR-21 project | P08659 | purified FLuc, Km substrates, luminescence inhibition | Potency, µM (highest dose often 57.5 µM), hits mostly inhibitors | 360,000 compounds, 6.9% hits; also: nearly all actives have a fitted effect of over 55% in size
Target sequence (P08659 whole entry, looked up): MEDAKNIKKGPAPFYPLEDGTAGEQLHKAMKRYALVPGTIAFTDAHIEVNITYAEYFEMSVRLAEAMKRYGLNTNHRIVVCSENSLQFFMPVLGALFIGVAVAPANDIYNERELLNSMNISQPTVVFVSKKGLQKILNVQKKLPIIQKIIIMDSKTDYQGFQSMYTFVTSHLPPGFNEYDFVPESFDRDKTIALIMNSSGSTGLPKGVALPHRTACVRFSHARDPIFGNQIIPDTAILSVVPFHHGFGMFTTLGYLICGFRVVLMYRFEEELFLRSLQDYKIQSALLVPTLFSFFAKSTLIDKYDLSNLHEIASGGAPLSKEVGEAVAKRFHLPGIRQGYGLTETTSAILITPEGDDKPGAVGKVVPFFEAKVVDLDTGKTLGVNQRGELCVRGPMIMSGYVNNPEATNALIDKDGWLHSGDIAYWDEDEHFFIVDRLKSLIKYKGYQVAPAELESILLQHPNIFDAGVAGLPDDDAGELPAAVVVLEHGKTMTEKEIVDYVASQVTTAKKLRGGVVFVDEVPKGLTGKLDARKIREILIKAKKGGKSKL
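Purified P. pyralis luciferase, 10 nM final, with Km-level 10 uM D-luciferin and 10 uM ATP in 50 mM Tris acetate pH 7.5, 10 mM Mg acetate, 0.01% Tween-20, 0.05% BSA; 6-point qHTS titration about 60 µM downward; luminescence read.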
SMN2 splice up – increases expression of the SMN2 splice variant | HEK293 SMN2-luciferase splicing reporter, luminescence, 30-36 h | Potency, µM (highest dose often 46.1 µM), usual class: activators | 210,000 compounds, 2.8% hits; also: nearly all actives have a fitted effect of over 55% in size
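qHTS luciferase splicing reporter: luminescence rises when SMN2 exon 7 is included in transfected HEK293 cells. Compound exposure lasted 30-36 h at 37C, with 4.5 mM final sodium butyrate as control, followed by a ONE-Glo read.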
NPC1 prom act – activators of NPC1 promoter; Potency, µM (highest dose often 9.22 µM), hits mostly activators; Huh7 NPC1 promoter luciferase reporter, 24 h; 320,000 compounds, 2.4% hits; also: nearly all actives have a fitted effect of over 60% in size
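Luciferase expression driven by the NPC1 promoter was measured in stably transfected Huh7 cells after a 24 h compound incubation, using a luciferase reagent and a luminescence read.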
ELG1 genotoxic – inducers of genotoxicity in HEK293T ELG1-luciferase cells. 330,000 compounds, 1.3% hits. AID 504466. Potency, µM (series often up to 46 µM), hits mostly activators. HEK293T ELG1-luciferase reporter, luminescence, 16 h; also: nearly all actives have a fitted effect of over 60% in size
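Cells (2,000/well) expressing the ELG1-luciferase fusion are dosed by pin tool and kept 16 hr at 37 °C, 5% CO2. Signal comes from ONE-Glo luciferase reagent after 30 min at room temperature.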
Rab9 prom act – Rab9 promoter activation. AID 485297. Potency, µM (doses to about 9.22 µM), actives largely listed as activators. Huh7 Rab9 promoter-luciferase reporter, luminescence, 24 h. 320,000 compounds, 2.8% hits; also: nearly all actives have a fitted effect of over 60% in size
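Using Huh7 cells stably transfected with Rab9 promoter–luciferase, compounds were incubated 24 h at 37 °C, 5% CO2; luciferase luminescence was read 10 min after reagent addition.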
Hits are given with their value; [ ] = remark or other dose. Sampled rows, rich in hits. Any-hit rate of the full collection: about 7.4%. Calls follow the shape of the dose curve; as a rule, active = well fitted curve in the direction sought with a large enough effect; inconclusive = small, poorly fitted or top-dose-only effect, or another doubt; inactive = no such curve, though single readings can be large; an effect the other way counts as inactive or inconclusive.

`CN(C)c1ccc(-c2n[nH]c(=S)n2-c2ccccc2)cc1` gave FLuc counter inactive, SMN2 splice up inactive, NPC1 prom act inactive, ELG1 genotoxic inactive and Rab9 prom act inactive.
Screening COc1ccc(C(=O)c2oc3ccccc3c2N)cc1 returned FLuc counter 11µM, SMN2 splice up 13µM, NPC1 prom act 3.5µM, ELG1 genotoxic 9.2µM and Rab9 prom act inconclusive.
`c1ccc(OCCOc2ncnc3ccccc23)cc1` gave FLuc counter inconclusive, SMN2 splice up inactive, NPC1 prom act 3.5µM, ELG1 genotoxic inconclusive and Rab9 prom act 4µM.
For O=C(NCCS(=O)(=O)NCc1ccccc1Cl)c1ccc2c(c1)OCO2 the results were FLuc counter inactive, NPC1 prom act inactive, ELG1 genotoxic inactive and Rab9 prom act inactive.
`Cc1csc(N/N=C/c2ccccc2F)n1` gave FLuc counter 6µM, NPC1 prom act inactive, ELG1 genotoxic inconclusive and Rab9 prom act inactive.
`Cc1ccc(-c2nn(-c3ccccc3)cc2C(=O)N2CCN(c3ccccn3)CC2)cc1` gave FLuc counter 15µM, SMN2 splice up inactive, NPC1 prom act inactive, ELG1 genotoxic inactive and Rab9 prom act inactive.
`COc1cccc(CN2C(=O)N(c3ccc(C)cc3)C(=O)C2CC(=O)Nc2cc(OC)cc(OC)c2)c1` (stereo not drawn) gave FLuc counter inactive.
Screening COc1ccccc1C(=O)OCc1cc(=O)n2nc(C(C)C)sc2n1 returned FLuc counter inactive.
For Oc1ccc(/C=N/Nc2ccnc3cc(Cl)ccc23)cc1O the results were FLuc counter 17µM, NPC1 prom act inactive, ELG1 genotoxic inconclusive and Rab9 prom act inactive.
Oc1ccccc1/C=N/NC(=S)NCCc1ccccc1 was read as FLuc counter 26.9µM, NPC1 prom act inactive, ELG1 genotoxic inactive and Rab9 prom act inactive.
O=C(NNc1ccccc1)Nc1ccccc1F was read as FLuc counter 19µM, NPC1 prom act inactive, ELG1 genotoxic inactive and Rab9 prom act inactive.
CC1(C)SC(=S)N(NC(=O)Nc2ccccc2)C1N(O)C(=O)Nc1ccccc1 (stereo not drawn) was read as FLuc counter inactive, SMN2 splice up inactive, NPC1 prom act inactive, ELG1 genotoxic inactive and Rab9 prom act inactive.
`Cc1ccc(N=Nc2ccc(N)cc2C)c(S(N)(=O)=O)c1` gave FLuc counter 10.7µM, SMN2 splice up inactive[9.22 µM], NPC1 prom act inconclusive, ELG1 genotoxic inconclusive and Rab9 prom act 2.82µM.
For C(=N\Nc1ccc(-n2ccnc2)nn1)/c1ccccc1 the results were FLuc counter inactive, SMN2 splice up inactive, NPC1 prom act inactive, ELG1 genotoxic inactive and Rab9 prom act inactive.
For Cc1ccc(NC(=O)c2ccc3ccccc3n2)nc1 the results were FLuc counter 1.69µM, SMN2 splice up 3.16µM, NPC1 prom act 2.51µM, ELG1 genotoxic 9.2µM and Rab9 prom act 3.55µM.
COc1cccc([C@@H]2Oc3ccc(Br)cc3C(=O)[C@H]2OC(=O)NS(=O)(=O)c2ccc(F)cc2)c1 was read as SMN2 splice up inactive.
`COc1cc(Cl)ccc1OCc1cc(C(=O)N2C[C@]3(C)C[C@H]2CC(C)(C)C3)no1` gave FLuc counter 19µM, NPC1 prom act inconclusive, ELG1 genotoxic inconclusive and Rab9 prom act 1.8µM.
`CCOc1ccc(OCCSc2nc3ccccc3o2)cc1` gave FLuc counter inactive, SMN2 splice up inactive, NPC1 prom act inactive, ELG1 genotoxic inactive and Rab9 prom act inactive.
`O=C(Oc1ccc2ccccc2c1)C1CCC1` gave FLuc counter 24µM, NPC1 prom act inactive, ELG1 genotoxic inactive and Rab9 prom act inactive.
For C=CCN(CC=C)CCOc1ccc(C)cc1[N+](=O)[O-] the results were FLuc counter 24µM, SMN2 splice up inactive, NPC1 prom act inactive, ELG1 genotoxic inactive and Rab9 prom act inactive.
Cc1occc1C(=O)NNC(=S)Nc1ccccc1 was read as FLuc counter inconclusive, SMN2 splice up inconclusive, NPC1 prom act inconclusive, ELG1 genotoxic inconclusive and Rab9 prom act 2.5µM.
For O=C(Nc1ccccc1F)Nc1cccc2ccc(O)cc12 the results were FLuc counter 17µM, NPC1 prom act inactive, ELG1 genotoxic inactive and Rab9 prom act inconclusive.
Cc1ccc(CNC(=O)CSc2nnc(C)c3c(C)n(-c4ccccc4)nc23)cc1 was read as FLuc counter inactive.
Screening CCCCNC(=O)Nc1nc2ccccc2s1 returned FLuc counter 10.7µM, SMN2 splice up 11.2µM, NPC1 prom act 2.51µM, ELG1 genotoxic inconclusive and Rab9 prom act 1.41µM.
Screening Cc1ccc(-n2ncc3c(NNC(=O)c4ccccc4C)ncnc32)cc1 returned FLuc counter inactive.
`CC(=O)c1cccc(NC(=S)NC(=O)c2ccccc2Br)c1` gave FLuc counter 17µM, SMN2 splice up inactive, NPC1 prom act inactive, ELG1 genotoxic inactive and Rab9 prom act inactive.
For CCOC(=O)CSc1nc(-c2ccccc2)cc(C(F)(F)F)c1C#N the results were FLuc counter inactive and SMN2 splice up inactive.
Screening CC(=C\c1ccccc1)/C=C1/SC(=S)N(CCC(=O)Nc2ccccn2)C1=O returned FLuc counter inactive, NPC1 prom act inactive, ELG1 genotoxic inactive and Rab9 prom act inactive.
`Cc1cc2ncc(-c3ccccc3)nc2cc1C` gave FLuc counter 0.6µM, SMN2 splice up 5µM, NPC1 prom act 1.3µM, ELG1 genotoxic 1.6µM and Rab9 prom act 0.79µM.
Screening CCCCCCOc1ccc(/C=N/NC(=O)C2CC2)cc1 returned FLuc counter inactive, NPC1 prom act inactive, ELG1 genotoxic inactive and Rab9 prom act inactive.
CCc1ccc(NC(=O)Cn2c(=O)c(-c3ccccc3NC(C)=O)nc3ccccc32)cc1 was read as FLuc counter inactive.
For Cc1ccccc1-c1nc(CNC(=O)Nc2ccccc2)c(C)o1 the results were FLuc counter inactive.
For C=CC1=C2C=C(C3CC3)N(CCCCO)C=C2C(=O)C(C)(OC(=O)c2ccco2)C1=O (stereo not drawn) the results were SMN2 splice up inactive[9.22 µM].
`Cc1ccc(C(=O)Nc2ccc(Cl)cn2)cc1` gave FLuc counter 1.3µM, SMN2 splice up 7.9µM, NPC1 prom act inactive, ELG1 genotoxic 2.3µM and Rab9 prom act inconclusive.
`O=S(=O)(c1cccc(C(F)(F)F)c1)N1CCC(Oc2ccc(-n3cnnn3)cc2)CC1` gave FLuc counter inactive and SMN2 splice up inactive.
For Cc1cc(C)c(C#N)c(SCC(=O)Nc2ccccc2C#N)n1 the results were FLuc counter inactive.
`CC(C)(C)c1ccc(NC(=O)c2ccsc2)cc1` gave FLuc counter 1.07µM, NPC1 prom act 0.447µM, ELG1 genotoxic inconclusive and Rab9 prom act 0.398µM.
`CC1=C2C(=COC(C)C2C)C(=O)C(C(=O)O)=C1O` (stereo not drawn) gave SMN2 splice up inactive.
